Screening data: PubChem BioAssay, National Center for Advancing Translational Sciences (NCATS)
This is a sample that favours compounds with a hit; in the whole collection about 10% have one here.
Pf growth 48h: inhibits P. falciparum growth in the first generation, 48 h; P. falciparum luciferase growth in erythrocytes, 48 h; Potency, µM (titrated, usually from 28.7 µM), for inactives: at the highest dose activity change, negative = inhibition, most hits filed as inhibitors; actives 5.9% (n = 310,000); AID 504832; also: % is scaled to controls: 0 for no effect and ±100 for the full control effect
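Here the parasites carry a stable luciferase gene and grow inside erythrocytes in Albumax-based RPMI medium with compound for one erythrocytic cycle. Activity is scored as loss of luminescent signal.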
Pf growth 96h: inhibits malaria parasite growth, 96 h; P. falciparum luciferase reporter growth, 96 h; Potency, µM (top dose mostly 28.7 µM), for the others: at the highest dose activity change, negative = inhibition, hits mostly inhibitors; actives 6.9% (n = 320,000); AID 504834; also: % is scaled to controls: 0 for no effect and ±100 for the full control effect
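Delayed-death screen, second-generation endpoint: infected erythrocytes, 2% hematocrit, 0.05% parasitemia final; 96 hours at 37 C, 5% CO2; luciferase detection reagent; luminescence decrease equals reduced growth.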
NS1 inh: inhibitors of influenza NS1 protein function | Potency, µM (doses to about 46.1 µM), for inactives: at the highest dose activity, positive = more growth | actives 0.4% (n = 270,000) | AID 2326; calls by dose curve; also: actives are rising curves; nearly all actives have a fitted effect of over 50% in size
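Read-out: OD600 growth recovery of NS1-expressing budding yeast. Cells grown overnight at 30C in -URA glucose medium, washed, resuspended and diluted 1:100 in 2% galactose assay medium, pH 6.0. Same strain lacking NS1 served as positive control.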
SARS PLpro yeast: blocks SARS-CoV papain-like protease in a yeast assay; S. cerevisiae expressing SARS-CoV PLpro, growth rescue; Potency, µM (series often up to 32.9 µM), inactives show top-dose activity, positive = growth rescue, usual class: activators; actives 0.19% (n = 330,000); AID 485353; calls by dose curve; also: 0% is about no effect; nearly all actives have a fitted effect of over 55% in size
The depositor's hits bear a star; [ ] = dose if it differs, or a comment. Unless noted, calls follow the shape of the dose curve; as a rule, active = well fitted inhibition curve with a large enough effect; inconclusive = small, poorly fitted or top-dose-only effect, or another doubt; inactive = no such curve, though single readings can be large or run the other way. Potency is read from the fitted curve at half-maximal effect.

What do the screens show for `C[C@]12c3[nH]c4cc(-c5ccco5)ccc4c3CCN1C(=O)[C@@H](CC(=O)NCCCn1ccnc1)C[C@@H]2C(=O)N1CCCCC1`?
SARS PLpro yeast: -11%

Results for CC1=NN2C(=N)/C(=C\c3cc(C)n(-c4cccc(C)c4)c3C)C(=O)N=C2S1 ?
Pf growth 48h: inconclusive; Pf growth 96h: inconclusive; NS1 inh: 13%; SARS PLpro yeast: 0%

What do the screens show for `Fc1cccc(/C=N/Nc2nc3ccccc3[nH]2)c1`?
Pf growth 48h: 0%; Pf growth 96h: inconclusive; NS1 inh: -32%; SARS PLpro yeast: -2%

What do the screens show for `N#CCC(CNc1ncc(C(F)(F)F)cc1Cl)OC(=O)c1cccc(C(F)(F)F)c1` (stereo unspecified)?
Pf growth 48h: inconclusive; Pf growth 96h: 5.9µM*; NS1 inh: -14%; SARS PLpro yeast: -15%

How did Cc1ccc(C(=O)O[C@H](C(=O)O)[C@@H](OC(=O)c2ccc(C)cc2)C(=O)O)cc1 (tested in a mixture with another compound) do in these assays?
NS1 inh: -7%

What do the screens show for `COc1ccc([N+](=O)[O-])cc1-c1[nH]c(-c2ccc(C(=O)O)cc2)nc1-c1ccccc1`?
Pf growth 48h: 8.3µM*; Pf growth 96h: inconclusive; NS1 inh: 13%; SARS PLpro yeast: -9%

How did O=C(NCC1CCCC(CNC(=O)N2CCc3ccccc32)C1)N1CCc2ccccc21 (stereo unspecified) do in these assays?
Pf growth 96h: 5.9µM*; NS1 inh: 10%; SARS PLpro yeast: 5%

How did CC(=O)[C@H]1CC[C@@H]2[C@]1(C)CC=C1[C@@]23C=C[C@]2(C[C@H](O)CC[C@@]12C)[C@H](C(=O)O)[C@@H]3C(=O)O do in these assays?
NS1 inh: -3%

How did COc1cc(OC)cc(N(C(=O)c2ccco2)C(C(=O)NC2CCCC2)c2ccc(N(C)C)cc2)c1 (stereo unspecified) do in these assays?
Pf growth 48h: 12µM*; Pf growth 96h: inconclusive; NS1 inh: -8%; SARS PLpro yeast: 2%

Results for COCCCNC(=O)c1ccc(CS(=O)(=O)c2ccc(OC)cc2)o1 ?
Pf growth 48h: 18%; Pf growth 96h: 10µM*; NS1 inh: -13%; SARS PLpro yeast: 1%

How did O=C(NCCN1CCOCC1)c1ccc2c(c1)N(Cc1ccc(F)cc1)C(=O)c1ccccc1S2(=O)=O do in these assays?
Pf growth 48h: inconclusive; Pf growth 96h: inconclusive; NS1 inh: -4%; SARS PLpro yeast: 25%

Results for O=C(O)c1cc[c]([Hg][S]c2ncnc3nc[nH]c23)cc1 ?
NS1 inh: -15%

What do the screens show for `O=C(CCn1c(=O)[nH]c2ccsc2c1=O)N1CCc2ccccc2C1`?
Pf growth 48h: 11%; Pf growth 96h: 10µM*; NS1 inh: 4%; SARS PLpro yeast: 2%

How did CC1CCCN(Cc2c(O)ccc3c4c(c(=O)oc23)CCCC4)C1 (stereo unspecified) do in these assays?
Pf growth 48h: 1.3µM*; Pf growth 96h: 1.5µM*; NS1 inh: -5%; SARS PLpro yeast: -1%

What do the screens show for `CCCCCCCCCCCC[N+](C)(C)CCOc1ccccc1`?
Pf growth 48h: 4.3µM*; Pf growth 96h: 2.4µM*

What do the screens show for `O=C(NCc1cccnc1)C1CCN(c2ccc(S(=O)(=O)N3CCOCC3)cc2Cl)CC1`?
Pf growth 48h: -14%; Pf growth 96h: 32%; NS1 inh: 0%; SARS PLpro yeast: -1%

How did CCCCn1c(N)c(N(CC(C)C)C(=O)C2CCN(C(=O)c3ccc(F)cc3)CC2)c(=O)[nH]c1=O do in these assays?
Pf growth 48h: -4%; Pf growth 96h: inconclusive; NS1 inh: -4%; SARS PLpro yeast: -4%

What do the screens show for `Cc1ccc(N(CC(=O)NC2CCCCCC2)S(=O)(=O)c2c(C)nn(C)c2C)cc1`?
Pf growth 48h: 0%; Pf growth 96h: 12µM*; NS1 inh: -10%; SARS PLpro yeast: 2%

Results for COc1ccc(-c2csc(NC(=O)c3ccccc3NS(=O)(=O)c3ccc(F)c(F)c3)n2)cc1 ?
Pf growth 48h: 1.9µM*; Pf growth 96h: inconclusive; NS1 inh: 0%; SARS PLpro yeast: -4%

Results for O=c1c(C=NCCN2CCNCC2)c(O)n(C2CCCCC2)c(=O)n1C1CCCCC1 ?
Pf growth 48h: 13µM*; Pf growth 96h: inconclusive; NS1 inh: 10%; SARS PLpro yeast: -1%

How did COc1ccc(CCNC(=O)c2ccc(Cl)c(S(=O)(=O)N(C)c3ccccc3)c2)cc1 do in these assays?
Pf growth 48h: inconclusive; Pf growth 96h: 10µM*; NS1 inh: 0%; SARS PLpro yeast: -2%

What do the screens show for `COC(=O)CNC(=O)c1cccc(-c2ccc(OC)cc2)c1`?
Pf growth 48h: 66%; Pf growth 96h: 2.3µM*; NS1 inh: -32%; SARS PLpro yeast: -2%

Results for O=C(CCNC(=O)c1ccc(Br)cc1)NCc1ccccn1 ?
Pf growth 48h: 3%; Pf growth 96h: 2%; SARS PLpro yeast: -5%

Results for CNC(=O)COc1ccccc1C(=O)Nc1ccc2c(c1)oc1ccccc12 ?
Pf growth 96h: 4.7µM*; NS1 inh: 4%; SARS PLpro yeast: -5%

How did C[n+]1ccc(/C=C/c2cccs2)cc1 do in these assays?
Pf growth 48h: 2.9µM*; Pf growth 96h: 2.3µM*; NS1 inh: -3%; SARS PLpro yeast: 1%

Results for CC1CN(Cc2c(O)ccc3c2oc(=O)c2ccccc23)CC(C)O1 (stereo unspecified) ?
Pf growth 48h: 6.6µM*; Pf growth 96h: 2.3µM*; NS1 inh: 5%; SARS PLpro yeast: 2%

Results for Cc1ccc(C(c2nnnn2C2CCCC2)N2c3ccccc3CC2C)cc1 (stereo unspecified) ?
Pf growth 48h: 13µM*; Pf growth 96h: inconclusive; NS1 inh: 4%; SARS PLpro yeast: -38%

Results for O=C(CCSCc1ccccc1F)NCc1ccc(F)cc1 ?
Pf growth 96h: 2.3µM*; NS1 inh: -10%; SARS PLpro yeast: -1%

Results for COc1cc(N=Nc2c(O)c3ccccc3[nH]c2=O)c(OC)cc1N=Nc1ccccc1 ?
Pf growth 48h: 3.3µM*; Pf growth 96h: 2.3µM*; NS1 inh: 1%; SARS PLpro yeast: 1%

Results for C/C(=N\NC(=O)c1nn(C)cc1Br)c1ccc(NC(=O)c2ccncc2)cc1 ?
Pf growth 48h: 1%; Pf growth 96h: 4.1µM*; NS1 inh: 6%; SARS PLpro yeast: 5%

What do the screens show for `Cc1ccccc1CSCC(=O)NC(=O)NCc1ccco1`?
Pf growth 48h: 49%; Pf growth 96h: 6.6µM*; NS1 inh: -4%; SARS PLpro yeast: -4%

Results for COc1ccccc1N1C(=O)N(CC(=O)C(C)(C)C)c2ccccc2S1(=O)=O ?
Pf growth 48h: -11%; Pf growth 96h: -1%; NS1 inh: 5%; SARS PLpro yeast: 0%

What do the screens show for `CC(Oc1cccc(Cl)c1)C(=O)Nc1cc(S(=O)(=O)N2CCOCC2)ccc1N1CCCC1` (stereo unspecified)?
Pf growth 48h: -23%; Pf growth 96h: 0%; SARS PLpro yeast: 1%

What do the screens show for `CC(C)N(Cc1ccccc1)C(=O)/C=C/c1ccccc1[N+](=O)[O-]`?
Pf growth 48h: 10µM*; Pf growth 96h: -4%; NS1 inh: -1%; SARS PLpro yeast: 0%
